The whole screen tested about 2,400 compounds, of which about 1,100 (46%) were called active. So high a share suggests a set chosen from earlier hits. Only a sample is shown. Unmarked numbers belong to inactive results.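 The calls were made as follows: active = inhibition above the run cutoff, the mean inhibition of all test compounds plus 3 SD (cut at about 49% in these data); inactive = the rest.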
These compounds were tested against Trace amine-associated receptor 1 (Homo sapiens) (UniProt Q96RJ0) (assay: loss of beta-PEA response after agonist pre-exposure – cell-based, fluorescence, tachyphylaxis, counter-screen for TAAR1 agonist project, confirmation (AID 651951;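 also: beta-PEA stimulus applied at its EC80; loss of beta-PEA calcium signal after compound pretreatment read as receptor desensitization; 0% = DMSO with beta-PEA at EC80 and 100% = DMSO alone without agonist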)). Settings: CHO RD-HGA16 hTAAR1, Fluo-8 calcium, at 3 µM, active compounds read high.
Sequence of Trace amine-associated receptor 1 (Homo sapiens) (Q96RJ0 whole entry, looked up): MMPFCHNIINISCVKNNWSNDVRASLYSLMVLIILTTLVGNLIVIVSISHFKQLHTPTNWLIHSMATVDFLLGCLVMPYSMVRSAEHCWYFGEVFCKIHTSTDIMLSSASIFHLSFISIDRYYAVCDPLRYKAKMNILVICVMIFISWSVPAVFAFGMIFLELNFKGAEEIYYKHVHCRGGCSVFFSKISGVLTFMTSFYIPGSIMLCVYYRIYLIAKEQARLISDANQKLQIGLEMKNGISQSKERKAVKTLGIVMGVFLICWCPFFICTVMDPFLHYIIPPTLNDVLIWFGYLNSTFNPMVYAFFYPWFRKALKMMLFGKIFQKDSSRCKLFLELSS
For `CCC(=NCCc1ccccc1)c1c(O)n(C2CCCCC2)c(=O)[nH]c1=O`, the inhibition was 55.8% (active).
In the case of `NCC(O)c1ccc(O)cc1` (centres undefined), the inhibition is reported as 53.1% (active).
With `c1ccc(CCNC2CCCCCC2)cc1` the inhibition was 91% (active).
Work on `COc1ccc(Br)cc1CNCCc1cccc(Cl)c1` yielded an inhibition of 40%.
With `Cc1cccc(N2C(=O)NC(=O)/C(=C\c3cnn(-c4ccccc4)c3)C2=O)c1` the inhibition was 54.4% (active).
In the case of `CCCCC(=O)N/N=C/c1c(O)n(CC)c(=S)n(CC)c1=O`, the inhibition is reported as 88% (active).
With `O=C1NC(=O)N(Cc2ccco2)C(=O)/C1=C\c1ccc(-c2ccc(F)cc2)o1` the inhibition was 42.5%.
For `CC(Cc1ccccc1)NC=O` (centres undefined), the inhibition was 78.2% (active).
Work on `Clc1ccc2nc3c(c(-c4ccccc4)c2c1)CNCC3` yielded an inhibition of 39.3%.
